# Measured values from PubChem BioAssay AID1377 (University of Pittsburgh Molecular Library Screening Center, 2008).
# “And” between values parts separate entries of the source, which are not always exact repeats. Equal values may be shown once. About 830 (0.38%) of roughly 220,000 compounds were called active. What follows is part of a selection rich in actives, with near analogues and random picks from the rest. Values without a mark were called inactive.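 Rule for the calls: active = activation, scaled between plate controls, above about 75% (limit read from the data); inactive = activation under that limit.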
# Test: rescue of L929 cells from zVAD death – primary screen (AID 1377);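 note: 0% = zVAD with DMSO and 100% = DMSO alone without zVAD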
# Settings: L929 zVAD necroptosis rescue, ATP luminescence, 24 h, at 10 µM, stronger effect = higher value; with zVAD 60 µM unless noted
row,SMILES,viability rescue
1,Oc1ccc(-c2onc3ccc(Cl)cc23)cc1,82.9% (active)
2,COc1ccc(Nc2nc(Cl)nc(NCc3ccco3)n2)cc1,0.2% [with zVAD 20 µM]
3,O=C(c1ccncc1)c1ccc([N+](=O)[O-])cc1,1.69%
4,C=CCO/N=C/C1=C(O)C(C(=O)OC)C(C)(C)CC1=O (configuration not stated),4.04%
5,CCOC(=O)/C(C#N)=C/c1ccc(N2CCCCC2)cc1,68.5%
6,CC(C)NC(=O)/C(C#N)=C\c1ccc(N(C)C)c(Br)c1,0.11%
7,CCOc1ccc(NC(=O)c2ccc(CSc3nnnn3C)cc2)cc1,1.6%
8,Cc1ccccc1NC(=O)CNc1ccccc1N1CCCCC1,0.17% [with zVAD 20 µM]
9,COC(=O)Cn1cc(/C=C/[N+](=O)[O-])c2ccccc21,-0.01%
10,COc1ccc(-n2cnc3cc(NCc4ccco4)ccc32)cc1,79.9% (active)
11,O=C(/C=C/c1cccs1)NCc1cccnc1,0.04%
12,COc1ccc(-c2csc(Nc3ccccn3)n2)cc1,1.69%
13,Cc1noc(C)c1C(=O)OCC(=O)N1CCN(S(=O)(=O)c2ccc3ccccc3c2)CC1,0.85%
14,CCOc1ccc(C(=O)Nc2nccs2)cc1[N+](=O)[O-],80.9% (active)
15,Cc1ccc(N2C(=O)C(CC(=O)Nc3cccc(F)c3)N(CCc3ccncc3)C2=O)cc1 (configuration not stated),6.31%
16,Clc1ccc(-c2cc(-c3ccccn3)on2)c(Cl)c1,-0.1%
17,CCNc1nc(NCC)nc(N/N=C/c2ccc(O)c(OC)c2)n1,0.27%
18,Cc1ccccc1NC(=O)NC1(C(=O)N2CCCC2)CCCCC1,4.41%
19,CCN(CC)S(=O)(=O)c1ccc(Cl)c(NC(=O)c2ccncc2)c1,0.44%

row,SMILES,viability rescue
1,CC(=O)Nc1ccc(/C=C/C(=O)c2ccccc2)cc1,0.6%
2,Cc1ccc(NC(=O)Cn2cccc2C2=NC(c3ccccc3)CO2)c(C)c1 (configuration not stated),-0.00089%
3,Cc1cc(=O)oc2cc(OCC(=O)Nc3nnc(C4CC4)s3)ccc12,-0.67%
4,Cc1nn(C)cc1CNC(=O)Nc1ccc(Cl)cc1,0.19%
5,COc1ccccc1NC(=O)CSc1nnc(-c2ccoc2C)n1CCc1ccccc1,-0.28% [with zVAD 20 µM]
6,Cc1ccc(NC(=O)COc2ccc(-n3ccnc3)cc2)cc1Cl,76.3% [with zVAD 20 µM] (active)
7,COc1ccc(-c2nc3cnccn3c2NC(C)(C)CC(C)(C)C)cc1O,0.13%
8,COc1ccc(Cl)cc1NC(=O)COC(=O)C(CC(C)C)N1C(=O)C2CC=CCC2C1=O (configuration not stated),0.49% [with zVAD 20 µM]
9,O=C(Nc1cccc(-c2nc3ccccc3[nH]2)c1)c1ccc(C(=O)Nc2cccc(-c3nc4ccccc4[nH]3)c2)cc1,0.11%
10,CCOC(=O)N1CCN(C(=O)CSc2ccc(Cl)cc2)CC1,-0.42% [with zVAD 20 µM]
11,Cc1cccc(NC(=O)CSc2nc3c(c(=O)[nH]2)CCCC3)c1C,0.25%
12,CC(=O)c1cc(C#N)c(SCC(=O)Nc2nccs2)nc1C,82.9% (active)
13,Cc1cccc(CSc2nc3c(c(=O)n2C)SCC3)c1,-0.37%
14,OCCCNc1nccc(-c2cc(Nc3cccc(Cl)c3)ncn2)n1,103% (active)
15,CN(C)S(=O)(=O)c1ccc(NC(=O)COC(=O)Cn2[nH]c(=O)c3ccccc3c2=O)cc1,0.01%
16,Cc1cccc(C)c1NC(=O)CSc1ccc([N+](=O)[O-])cn1,1.1%
17,Cn1cccc1C(=O)Nc1nccs1,66.4% [with zVAD 20 µM]
18,CCOC(=O)C(=O)C1C(=O)Nc2ccccc21 (configuration not stated),-0.07%
19,COC(=O)C1=C(C)N(C(C)c2ccccc2)C(=O)/C1=C\c1ccco1 (configuration not stated),10.9%

row,SMILES,viability rescue
1,COc1c(N2CCN(C(=S)Nc3ccccc3F)C(C)C2)c(F)cc2c(=O)c(C(=O)O)cn(C3CC3)c12 (configuration not stated),-0.64%
2,Oc1ccc(/C=N/Nc2ccc(C(F)(F)F)cn2)cc1O,78.6% (active)
3,O=C(CCN1CCN(c2ccccc2)CC1)NNC(=S)Nc1ccccc1,1.61%
4,C=CCn1c(P(C)(=O)O)nc2ccccc21,0.44% and 0.28%
5,CN(C)S(=O)(=O)Oc1ccccc1C(=O)Nc1ccccc1Cl,-0.16%
6,Cc1cc(NC(=O)c2cnn3cccnc23)n(-c2ccccc2)n1,77.7% (active)
7,Cc1ccccc1NC(=O)CSC1=NCCN1,101% [with zVAD 20 µM] (active)
8,Cc1ccc(-c2csc(N(Cc3ccco3)C(=O)c3cccs3)n2)cc1,-0.54%
9,CCN(CC)CCNS(=O)(=O)c1ccc(/C=C/C(=O)O)cc1,1.05%
10,OCC(CO)(CO)NCc1ccc(-c2ccccc2)cc1,3.78%
11,CN1CCN(C2=NCCO2)CC1,1%
12,Cc1ccc(CNC(=O)CCNS(=O)(=O)c2ccc(Br)s2)cc1,3.55%
13,CCn1c(SCC(=O)Nc2ccc(OC)c(OC)c2)nnc1-c1c[nH]c2ccccc12,1.56% [with zVAD 20 µM]
14,O=C(N/N=C/c1cccc([N+](=O)[O-])c1)c1ccncc1,-0.83%
15,Cc1ccccc1C(=O)N1CCC(C(=O)Nc2ccc(S(=O)(=O)N(C)C(C)C)cc2)CC1,-0.58%
16,COc1ccc(Br)c2c1C(=O)CC2,1.09%
17,COc1cc(/C=N/Nc2nc3ccccc3s2)ccc1O,77.5% (active)
18,O=C(Nc1cccnc1)c1cc([N+](=O)[O-])ccc1Cl,13.3%
19,Cc1ccc2[nH]c3c(=O)n(Cc4ccccn4)cnc3c2c1,0.13% [with zVAD 20 µM]
